Source: PubChem BioAssay AID1159580 (chemical genetic matrix, 2015)
Among all 5,500 compounds or so, about 2,000 (36%) were called active. Not shown: some 18% with an inconclusive outcome. No stated cut-off is given here; in the data, active means normalized growth mostly below about 0.91 (no sharp cut-off); inconclusive means no clear call, values can overlap the other calls; inactive means mostly above about 0.92. Some of the results follow.

Assay: chemical genetic growth profiling, strain panel (AID 1159580);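 further: tested at 20 µM; growth read once vehicle control cultures reached saturation at 30 °C; 1 = growth at the plate median or of vehicle wells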
Conditions: growth OD
[1] = S. cerevisiae deletion strains, locus YDL101C, strain DUN1, stronger effect = lower value
[2] = S. cerevisiae deletion strains, locus YHR030C, strain SLT2, stronger effect = lower value

Measured: normalized growth

COC(=O)c1cc([N+](=O)[O-])ccc1S(=O)(=O)Cc1ccc(Cl)cc1
inactive: S. cerevisiae deletion strains, locus YAR019C, strain CDC15, stronger effect = lower value 0.971 | S. cerevisiae deletion strains, locus YBL105C, strain PKC1, stronger effect = lower value 0.983 | S. cerevisiae deletion strains, locus YBR135W, strain CKS1, stronger effect = lower value 0.991 | S. cerevisiae deletion strains, locus YBR136W, strain MEC1, stronger effect = lower value 0.967 | S. cerevisiae deletion strains, locus YBR160W, strain CDC28, stronger effect = lower value 0.998 | S. cerevisiae deletion strains, locus YDL017W, strain CDC7, stronger effect = lower value 0.985 | S. cerevisiae deletion strains, locus YDL028C, strain MPS1, stronger effect = lower value 0.98 | [1] 0.987 | S. cerevisiae deletion strains, locus YDL108W, strain KIN28, stronger effect = lower value 0.988 | S. cerevisiae deletion strains, locus YDL132W, strain cdc53, stronger effect = lower value 0.991 | S. cerevisiae deletion strains, locus YDL214C, strain PRR2, stronger effect = lower value 0.952 | S. cerevisiae deletion strains, locus YDR052C, strain DBF4, stronger effect = lower value 0.996 | S. cerevisiae deletion strains, locus YDR054C, strain cdc34, stronger effect = lower value 0.983 | S. cerevisiae deletion strains, locus YDR226W, strain ADK1, stronger effect = lower value 0.985 | S. cerevisiae deletion strains, locus YDR477W, strain SNF1, stronger effect = lower value 0.948 | S. cerevisiae deletion strains, locus YER123W, strain YCK3, stronger effect = lower value 0.955 | S. cerevisiae deletion strains, locus YER133W, strain GLC7, stronger effect = lower value 0.956 | S. cerevisiae deletion strains, locus YFL009W, strain cdc4, stronger effect = lower value 0.99 | S. cerevisiae deletion strains, locus YFL029C, strain CAK1, stronger effect = lower value 0.974 | S. cerevisiae deletion strains, locus YFR003C, strain YPI1, stronger effect = lower value 0.992 | S. cerevisiae deletion strains, locus YFR019W, strain FAB1, stronger effect = lower value 0.974 | S. cerevisiae deletion strains, locus YFR028C, strain CDC14, stronger effect = lower value 0.981 | S. cerevisiae deletion strains, locus YGR040W, strain KSS1, stronger effect = lower value 0.941 | S. cerevisiae deletion strains, locus YGR052W, strain FMP48, stronger effect = lower value 1.04 | S. cerevisiae deletion strains, locus YGR092W, strain DBF2, stronger effect = lower value 0.946 | [2] 0.937 | S. cerevisiae deletion strains, locus YHR079C, strain IRE1, stronger effect = lower value 0.97 | S. cerevisiae deletion strains, locus YHR082C, strain KSP1, stronger effect = lower value 0.995 | S. cerevisiae deletion strains, locus YHR205W, strain SCH9, stronger effect = lower value 0.98 | S. cerevisiae deletion strains, locus YIL147C, strain SLN1, stronger effect = lower value 0.981 | S. cerevisiae deletion strains, locus YJL095W, strain BCK1, stronger effect = lower value 0.966 | S. cerevisiae deletion strains, locus YJL128C, strain PBS2, stronger effect = lower value 0.967 | S. cerevisiae deletion strains, locus YJL157C, strain FAR1, stronger effect = lower value 0.964 | S. cerevisiae deletion strains, locus YJR016C, strain ILV3, stronger effect = lower value 0.993 | S. cerevisiae deletion strains, locus YJR066W, strain TOR1 (second series), stronger effect = lower value 0.88 | S. cerevisiae deletion strains, locus YJR066W, strain TOR1, stronger effect = lower value 0.965 | S. cerevisiae deletion strains, locus YKL048C, strain ELM1, stronger effect = lower value 0.976 | S. cerevisiae deletion strains, locus YKL067W, strain YNK1, stronger effect = lower value 0.956 | S. cerevisiae deletion strains, locus YKL101W, strain HSL1, stronger effect = lower value 0.949 | S. cerevisiae deletion strains, locus YKL193C, strain SDS22, stronger effect = lower value 0.984 | S. cerevisiae deletion strains, locus YKL203C, strain TOR2, stronger effect = lower value 1 | S. cerevisiae deletion strains, locus YLR113W, strain HOG1, stronger effect = lower value 0.957 | S. cerevisiae deletion strains, locus YLR133W, strain CKI1, stronger effect = lower value 0.951 | S. cerevisiae deletion strains, locus YLR403W, strain SFP1, stronger effect = lower value 0.957 | S. cerevisiae deletion strains, locus YML070W, strain DAK1, stronger effect = lower value 0.958 | S. cerevisiae deletion strains, locus YMR001C, strain CDC5, stronger effect = lower value 0.984 | S. cerevisiae deletion strains, locus YMR205C, strain PFK2 (second series), stronger effect = lower value 0.957 | S. cerevisiae deletion strains, locus YMR277W, strain FCP1, stronger effect = lower value 0.992 | S. cerevisiae deletion strains, locus YNL006W, strain LST8, stronger effect = lower value 0.996 | S. cerevisiae deletion strains, locus YNL020C, strain ARK1, stronger effect = lower value 0.96 | S. cerevisiae deletion strains, locus YNL161W, strain CBK1, stronger effect = lower value 0.988 | S. cerevisiae deletion strains, locus YNL183C, strain NPR1, stronger effect = lower value 0.97 | S. cerevisiae deletion strains, locus YNL207W, strain RIO2, stronger effect = lower value 0.98 | S. cerevisiae deletion strains, locus YNL222W, strain SSU72, stronger effect = lower value 0.988 | S. cerevisiae deletion strains, locus YNL307C, strain MCK1 (second series), stronger effect = lower value 0.976 | S. cerevisiae deletion strains, locus YOL078W, strain AVO1, stronger effect = lower value 0.991 | S. cerevisiae deletion strains, locus YOL136C, strain PFK27, stronger effect = lower value 0.952 | S. cerevisiae deletion strains, locus YOR061W, strain CKA2, stronger effect = lower value 0.948 | S. cerevisiae deletion strains, locus YOR119C, strain RIO1, stronger effect = lower value 0.973 | S. cerevisiae deletion strains, locus YOR231W, strain MKK1, stronger effect = lower value 0.98 | S. cerevisiae deletion strains, locus YOR329C, strain SCD5, stronger effect = lower value 0.984 | S. cerevisiae deletion strains, locus YPL031C, strain PHO85, stronger effect = lower value 0.955 | S. cerevisiae deletion strains, locus YPL153C, strain RAD53, stronger effect = lower value 0.951 | S. cerevisiae deletion strains, locus YPL204W, strain HRR25, stronger effect = lower value 0.95 | S. cerevisiae deletion strains, locus YPL209C, strain IPL1, stronger effect = lower value 0.983 | S. cerevisiae deletion strains, locus YPL256C, strain CLN2, stronger effect = lower value 0.945 | S. cerevisiae deletion strains, locus YPR025C, strain CCL1, stronger effect = lower value 0.987 | S. cerevisiae deletion strains, locus YPR106W, strain ISR1, stronger effect = lower value 0.985 | S. cerevisiae deletion strains, locus YPR111W, strain DBF20, stronger effect = lower value 0.984 | S. cerevisiae deletion strains, strain NNK1, stronger effect = lower value 0.982 | S. cerevisiae deletion strains, strain TSCII, stronger effect = lower value 0.981

Cc1cc(S(=O)(=O)NC(Cc2ccc([N+](=O)[O-])cc2)C(=O)O)c(Cl)cc1Cl (centres undefined)
inactive: S. cerevisiae deletion strains, locus YAL013W, strain DEP1, stronger effect = lower value 1.01 | S. cerevisiae deletion strains, locus YBR229C, strain ROT2, stronger effect = lower value 0.996 | S. cerevisiae deletion strains, locus YCL061C, strain MRC1, stronger effect = lower value 1 | [1] 0.997 | S. cerevisiae deletion strains, locus YDR150W, strain NUM1, stronger effect = lower value 0.927 | S. cerevisiae deletion strains, locus YEL061C, strain CIN8, stronger effect = lower value 1.01 | S. cerevisiae deletion strains, locus YGR078C, strain PAC10, stronger effect = lower value 1 | S. cerevisiae deletion strains, locus YGR229C, strain SMI1, stronger effect = lower value 1.01 | [2] 1.07 | S. cerevisiae deletion strains, locus YHR087W, strain rtc3, stronger effect = lower value 1 | S. cerevisiae deletion strains, locus YJR043C, strain POL32, stronger effect = lower value 0.998 | S. cerevisiae deletion strains, locus YJR075W, strain HOC1, stronger effect = lower value 1 | S. cerevisiae deletion strains, locus YLR039C, strain RIC1, stronger effect = lower value 1.01 | S. cerevisiae deletion strains, locus YLR058C, strain SHM2 (second series), stronger effect = lower value 1 | S. cerevisiae deletion strains, locus YLR085C, strain ARP6, stronger effect = lower value 1.02 | S. cerevisiae deletion strains, locus YLR262C, strain YPT6, stronger effect = lower value 1 | S. cerevisiae deletion strains, locus YML094W, strain GIM5, stronger effect = lower value 1.02 | S. cerevisiae deletion strains, locus YMR219W, strain ESC1, stronger effect = lower value 0.995 | S. cerevisiae deletion strains, locus YMR263W, strain SAP30, stronger effect = lower value 1 | S. cerevisiae deletion strains, locus YNL128W, strain TEP1, stronger effect = lower value 1 | S. cerevisiae deletion strains, locus YNL153C, strain GIM3, stronger effect = lower value 0.995 | S. cerevisiae deletion strains, locus YNL298W, strain CLA4 (second series), stronger effect = lower value 1.01 | S. cerevisiae deletion strains, locus YNL322C, strain KRE1, stronger effect = lower value 1 | S. cerevisiae deletion strains, locus YNR030W, strain Alg12, stronger effect = lower value 1.01 | S. cerevisiae deletion strains, locus YPL055C, strain LGE1, stronger effect = lower value 1.04 | S. cerevisiae deletion strains, locus YPL241C, strain CIN2, stronger effect = lower value 1.02 | S. cerevisiae deletion strains, locus YPR135W, strain CTF4, stronger effect = lower value 0.988 | S. cerevisiae strains, strain wild type, stronger effect = lower value 1.01
